Measured values: PubChem BioAssay AID720532 (National Center for Advancing Translational Sciences (NCATS), 2013)
Several values for one entry are separate records, joined by “and”; a condition that tells them apart may be missing. Equal entries are not always repeated. The campaign covered roughly 18,000 compounds. About 1,200 (6.7%) were called active. Inconclusive results (about 16%) are left out. Shown is part of a subset that was picked to be rich in actives. Unmarked numbers belong to inactive results. Calls follow the shape of the full dose curve; tested in HEK293 cells.

Assay: qHTS for Inhibitors of binding or entry into cells for Marburg Virus
Details: Marburg virus pseudotype entry/binding inhibition, cell-based; series mostly up to 49.2 µM; activity change, negative = inhibition: at the top concentration
% is scaled to controls: 0 for no effect and ±100 for the full control effect; potency is read from the fitted curve at half-maximal effect.

SMILES	activity change, negative = inhibition	Potency
O=S1(=O)CC(O)c2cc(Br)ccc2N1Cc1cccc(F)c1 (configuration not stated)	25.4%	
CCCCC/C=C\C/C=C\C/C=C\CCCCCCC(N)=O	-17.1%	
CN1CCC(n2cnc(-c3ccc(F)cc3)c2-c2ccnc(N)n2)CC1		17.7 µM (active)
O=C(O)CCCc1ccccc1	inactive	
Cc1ccc(NC(=O)O[C@@H]2C(=O)c3cc(Br)ccc3O[C@H]2c2ccc3c(c2)OCO3)cc1Br	6.25%	
CC(C)(C)OC(=O)NCCCC1=CC2=CC(=O)C(C)(OC(=O)c3ccco3)C(=O)C2=CO1 (configuration not stated)	-1.5%	
CC[N+](C)(CC)CCC[n+]1c(-c2ccccc2)c2cc(N)ccc2c2ccc(N)cc21		7.08 µM (active) and 2.82 µM (active)
CC[N+]1(CCOC(=O)C(O)(c2ccccc2)c2ccccc2)CCCCC1	2.06%	
Nc1nc2nc(Cl)[nH]c2c(=O)[nH]1	7.94%	
CC1C(=O)N(Cc2cn(Cc3ccco3)nn2)CCS(=O)(=O)N1Cc1ccc(-c2cccc(CO)c2)cc1 (configuration not stated)	-18.8%	
COc1ccccc1-c1ccnc(-n2ncc(C(=O)NCCc3ccncc3)c2C)n1	-19.5%	
COC(=O)C(C(=O)OC)C1c2ccccc2C=C(C2CC2)N1C(=O)OC (configuration not stated)	inactive	
CCOC(=O)C1=C(C)c2ccccc2OC1C(=O)OCC (configuration not stated)	-10.6%	
CCN(CC)CCCC(C)Nc1ccnc2cc(Cl)ccc12 (configuration not stated)		10 µM (active) and 5.01 µM (active)
COc1cccc([C@@H]2Oc3ccc(Br)cc3C(=O)[C@H]2OC(=O)NCCc2ccc(OC)c(OC)c2)c1	52.3%	
CCOC(=O)CCN1C(=O)[C@@H]2[C@H]3[C@H](O)[C@H](O)CC(=NOCC(C)C)[C@@H]3CC[C@H]2C1=O	-10.9% [at 8.59 µM]	
COc1cccc([C@@H]2Oc3ccc(OC)cc3C(=O)[C@@H]2OC(=O)Nc2cc(OC)c(OC)c(OC)c2)c1	12.9% [at 8.59 µM]	
COc1cc(Nc2nccc(-c3cnn4ncccc34)n2)cc(OC)c1		3.53 µM (active)
Cc1ccccc1Nc1oc(-c2ccccc2)nc1C(C)(C)C	-15% [at 8.59 µM]	
Cc1cc2c(nc1C)CCCCN2C[C@H](C)ON=C1[C@H]2CCn3c(=O)n(-c4ccccc4)c(=O)n3[C@@H]2[C@H](O)[C@@H]2O[C@H]12	26% [at 8.59 µM]	
COc1cc2c(c(OC)c1OC)CC(C)=C(C)CC2NC(=O)C(F)(F)F (configuration not stated)	-9.07% [at 8.59 µM]	
CC1(OC(=O)c2ccc(Cl)nc2)C(=O)Cc2cc(-c3ccsc3)ncc2C1=O (configuration not stated)	-19.4% [at 8.59 µM]	
CCCCC/C=C\C/C=C\C/C=C\CCCCC(=O)NCC(=O)O	6.5%	
CC(C)=CCCC(C)=CCN1C(=O)[C@]2(O[C@H](C)CC3=CCCC32)c2c(Br)cccc21 (some centres not stated)	10.2% [at 8.59 µM]	
CCOC(=O)CN1C(=O)NC(c2cccs2)C(C(=O)OC)=C1C (configuration not stated)	-16.9% [at 8.59 µM]	

SMILES	activity change, negative = inhibition	Potency
Nc1ccc2c3c(cccc13)C(=O)NC2=O	17.5%	
C=CCN(Cc1ccc([N+](=O)[O-])cc1)S(=O)(=O)C=C	-5.13%	
COCCNc1ncnc2ccc(-c3ccccc3CN(C)C)cc12	-4.66%	
CC1=C2[C@@H](O)[C@H]([C@@H](C)C(=O)NCCC(C)C)CC[C@@]2(C)C=CC1=O	12.8%	
O=c1cc(-c2ccc(O)cc2)oc2c(-c3cc(-c4cc(=O)c5c(O)cc(O)cc5o4)ccc3O)c(O)ccc12	19.1%	
Fc1ccc(Cl)cc1-c1nc(Nc2ccncc2)c2nccnc2n1	-20.9%	
C[C@H]1Cc2c(COc3ccccc3)nc3c(c2CO1)CN(C(=O)Nc1cccc(C#N)c1)CC3	2.49% [at 8.59 µM] and 20.7% [at 8.59 µM]	
CO[C@H]1[C@H](NC(=O)C(C)C)c2ccccc2C12CCN(Cc1cnc(N(C)C)s1)CC2	-20.2%	
N#Cc1cccc(CS(=O)(=O)c2nnnn2-c2cc(C(F)(F)F)cc(C(F)(F)F)c2)c1	-6.48%	
CC(C)(CO)CNC(=O)c1ccc2[nH]c(O)c(N=Nc3ccc(S(N)(=O)=O)cc3)c2c1	65%	
O=C(C(=O)N1CCOc2ccc(CN3CCN(Cc4ccccn4)CC3)cc2C1)c1ccccc1	-10.7%	
COCC(=O)Nc1cc(C(=O)N2CCCC(c3ccccc3)CC2)c2c(c1)nc(-c1ccncc1)n2C (configuration not stated)	10.9%	
CC[C@@]12C=C(/C=C/c3ccccc3)[C@](CC)(C1)[C@H](c1ccccc1)CC2=O	-11%	
COC(=O)C=C[C@H]1c2ccccc2[C@@H](OC)[C@@H]1C	16.3% [at 8.59 µM] and -4.37% [at 8.59 µM]	
CC[C@@H]1CN2CC[C@@H]1C[C@H]2[C@H](O)c1ccnc2ccc(OC)cc12		31.6 µM (active)
COc1ccc2nccc(C(=O)O)c2c1	2.51% [at 17.8 µM]	
CC(=O)OC[C@H]1O[C@H](C#CC2=CCCCC2)C=C[C@H]1OC(C)=O	-20.8% [at 8.59 µM]	
Cc1ccc(-c2ccc(CN3C(C(C)C)C(=O)N(Cc4cn(CCC5OCCCO5)nn4)CCS3(=O)=O)cc2)cc1 (configuration not stated)	-27.2%	
O=S(O)S(=O)(=O)O	2.36%	
CC[C@H]1CN2CCc3cc(OC)c(OC)cc3[C@@H]2C[C@@H]1C[C@H]1NCCc2cc(OC)c(OC)cc21		0.398 µM (active)
CC(=O)Oc1c2c(c3c(c1CC=C(C)C)O[C@@]14C(=CC5CC1C(C)(C)OC4(C/C=C(\C)C(=O)O)C5=O)C3=O)OC(C)(CCC=C(C)C)C=C2 (some centres not stated)		3.55 µM (active)
CC1(C)O[C@@H](C(O)(c2ccccc2)c2ccccc2)[C@H](C(O)(c2ccccc2)c2ccccc2)O1	-19% [at 8.59 µM]	
O=C1C=C(c2ccccc2)CCC1	inactive	
CN1CCCC1CCO[C@@](C)(c1ccccc1)c1ccc(Cl)cc1 (some centres not stated)		10 µM (active)
CC/C=C\C/C=C\C/C=C\C/C=C\C/C=C\C/C=C\CCC(=O)NC(C)C(=O)O (configuration not stated)	4.32%	

SMILES	activity change, negative = inhibition	Potency
COCCN1C(=S)NC(c2cccc(F)c2)C(C(=O)OC)=C1C (configuration not stated)	20.9% [at 8.59 µM]	
COc1ccccc1C1CN(CCNC(=O)C2=CCCC2)Cc2ccccc2O1 (configuration not stated)	-15.4%	
CCN(CCNC(=O)[C@H]1C=C(OC)C(=O)C[C@@H]2c3ccccc3C[C@]12C)C(C)=O	0.4% [at 8.59 µM]	
O=S1(=O)CC(N2CCN(CCO)CC2)CN1C1CCCC1 (configuration not stated)	20.9%	
COc1ccc(Nc2ncnc3ccc(OC)cc23)cc1	15.2%	
Brc1ccc(C2=NCCC(c3ccccc3)O2)cc1 (configuration not stated)	8%	
COc1ccc([C@H]2C[C@@H](n3cc(COC(=O)c4ccccc4)nn3)[C@H](O)CN2C(=O)c2cccs2)cc1	22.8%	
c1ccc(CCCCN2CCC(c3ccccc3)CC2)cc1		14.1 µM (active)
COc1ccc([C@]23Cc4ccccc4[C@H](O2)c2c(c4ccc(OC)cc4oc2=O)O3)cc1	-9.62% [at 8.59 µM]	
COc1ccc(CNS(=O)(=O)c2cc(Br)ccc2Br)cc1	18.8%	
C[C@H](CO)NS(=O)(=O)c1ccc(Br)cc1F	10.2%	
C=CCOC(=O)NC(c1ccc(F)c(F)c1)C(C(=O)COC)C(=O)OC (configuration not stated)	inactive	
CC(=O)C1=C(C)N(Cc2ccccc2)C(=O)NC1c1cccs1 (configuration not stated)	3.55% [at 8.59 µM]	
CC1(OC(=O)C2CCCC2)C(=O)C=C2C=C(c3ccc(C#N)cc3)OC=C2C1=O (configuration not stated)	inactive	
CCCCC/C=C\C/C=C\CCCCCCCCCC(N)=O	-10.4%	
Oc1ccc(-c2c(-c3ccccc3)nn3c(C(F)(F)F)cc(C(F)(F)F)nc23)cc1	2.41%	
C[C@@H]1CC2=CCCC2[C@]2(O1)C(=O)N(CC1CC1)c1cccc(Br)c12 (some centres not stated)	72.4% [at 8.59 µM]	
COC(=O)CC=C[C@@H](C)[C@H](NC(=O)OCC(Cl)(Cl)Cl)c1ccccc1	0.224% [at 8.59 µM]	
O=C(O)C1CCCN(CCC=C(c2ccccc2)c2ccccc2)C1 (configuration not stated)	inactive	
O=C(c1ccc(F)cc1)C1CCN(CCCCc2ccccc2)CC1		15.8 µM (active)
CC(=O)OC[C@H]1O[C@H](C#Cc2ccccc2)C=C[C@@H]1OC(C)=O	21% [at 8.59 µM]	
CCOC(=O)CN1C(=O)NC(CCc2ccccc2)C(C(C)=O)=C1C (configuration not stated)	3.64% [at 8.59 µM]	
COC(=O)Nc1nc2ccc(Oc3ccc(NC(=O)Nc4cccc(Cl)c4)cc3)cc2[nH]1		4.99 µM (active)
S=C(NCCCc1cnc[nH]1)NCCCN(Cc1ccc(Cl)c(Cl)c1)c1ccc(Br)cn1		20 µM (active)
O=S1(=O)CCSCCN1Cc1ccccc1F	20.8%	

SMILES	activity change, negative = inhibition	Potency
CC(C)NC[C@H](O)c1ccc2ccccc2c1	3.68%	
CC[C@H](C)[C@H](NC(=O)[C@H](CCCNC(=N)N)NC(=O)[C@H](CCCNC(=N)N)NC(=O)[C@H](CC(C)C)NC(=O)[C@H](Cc1ccccc1)NC(=O)CNC(=O)CNC(=O)[C@@H](N)Cc1ccc(O)cc1)C(=O)N[C@@H](CCCNC(=N)N)C(=O)N1CCC[C@H]1C(=O)N[C@@H](CCCCN)C(=O)N[C@@H](CC(C)C)C(=O)N[C@@H](CCCCN)C(=O)N[C@@H](Cc1c[nH]c2ccccc12)C(=O)N[C@@H](CC(=O)O)C(=O)N[C@@H](CC(N)=O)C(=O)N[C@@H](CCC(N)=O)C(=O)O	5.11%	
CC(=O)N1CCN(Cc2cc(=O)oc3cc(C)ccc23)CC1	18.6%	
CCN1C(=S)NC(c2cccc(C(F)(F)F)c2)C(C(=O)OC)=C1C (configuration not stated)	95.8% [at 8.59 µM]	
CC(C)(Cc1c[nH]c2ccc(Cl)cc12)NCCOc1ccccc1OCC1CC1		11.2 µM (active) and 8.91 µM (active)
Cc1cccc(CN2CCN(C3CN(Cc4cn(Cc5ccccc5F)nn4)S(=O)(=O)C3)CC2)c1 (configuration not stated)	7.53%	
COC(=O)C12C[C@H](C)C3C(C)C(c4ccccc4C31)N2C(=O)C(F)(F)F (some centres not stated)	-25.2% [at 8.59 µM]	
Cc1cc2oc(=O)cc(-c3ccccc3)c2c(C)c1-c1ccc(OC(F)(F)F)cc1	-4.07%	
CC[C@H](C)[C@@H](NC(=O)O[C@@H]1C(=O)c2cc(OC)ccc2O[C@H]1c1cccc(OC)c1)C(=O)OC	-4.78%	
CCCN(C/C=C/I)C1CCc2ccc(O)cc2C1 (configuration not stated)	-4.11%	
Cc1c(S(=O)(=O)O)oc2c1C(=O)C(=O)c1c-2ccc2c1CCCC2(C)C	1.1%	
Cc1cccc([C@H]2[C@@H]3C=CC[C@@H](C)[C@@H]3C(=O)N2Cc2ccccc2)c1	-5.81%	
C[C@H]1CCC[C@@]2(C)CCCC[C@]12O	-16%	
COc1ccc(-c2nc3c(c4c2C[C@H](c2ccccc2)OC4)CN(C(=O)c2ccco2)CC3)c(C)c1	13.2% [at 8.59 µM]	
C=C/C1=C/Cc2ccccc2[C@H](C[N+](=O)[O-])C(C(=O)OC)(C(=O)OC)C1	-15.8%	
CN1CCC[C@@H]1CCO[C@](C)(c1ccccc1)c1ccc(Cl)cc1		14.1 µM (active) and 28.2 µM (active)
O=C(Nc1cc(C(=O)Nc2ccc(S(=O)(=O)O)cc2)cc(C(=O)Nc2ccc(S(=O)(=O)O)cc2)c1)Nc1cc(C(=O)Nc2ccc(S(=O)(=O)O)cc2)cc(C(=O)Nc2ccc(S(=O)(=O)O)cc2)c1	-1.03%	
C#C[C@]1(O)CC[C@H]2[C@@H]3CCC4=C/C(=N/O)CC[C@@H]4[C@H]3CC[C@@]21CC	23.7%	
CC/C=C\C/C=C\C/C=C\C/C=C\C/C=C\C/C=C\CCC(=O)NCCc1ccc(O)c(O)c1	11.2%	
COc1ccc(-c2nc(-c3ccccc3)oc2Nc2ccc3ccccc3c2)cc1	inactive	
Cc1cc2oc(=O)cc(CN(C)Cc3ccccc3)c2cc1Cl	32.3%	
COc1ccc2[nH]cc(CCNc3ncnc4ccc(-c5ccccc5CN(C)C)cc34)c2c1		10 µM (active)
